Structures can show the parent of a compound that is named as a salt.
What follows are molecules tested on Saccharomyces cerevisiae BY4741 SeMeCo community (assay: z-score of subpopulation abundance vs DMSO median, subpopulation auxotrophic for HLUM; higher = larger share of this subpopulation than in DMSO controls). Settings: 10 µM; 24 h; SM minimal medium; subpopulation (auxotrophy): HLUM.
Procedure: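 Fluorescent four-plasmid SeMeCo (self-establishing metabolically cooperating S. cerevisiae BY4741 community; plasmids pH-mRuby2, pL-mWasabi, pU-eCFP, pM-TagRFP657) was grown 24 h in minimal SM medium with each Selleck FDA-approved drug at 10 µM in 384-well plates. Cells were fixed and imaged by high-content confocal microscopy. For each auxotrophic subpopulation (and the prototroph), a z-score gives the deviation from the DMSO vehicle-control population median.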

Compared with `CCCOc1ccc(C(=O)OCCN(CC)CC)cc1N` [Proparacaine HCl], `CC1(C)S[C@@H]2[C@H](NC(=O)Cc3ccccc3)C(=O)N2[C@H]1C(=O)O.CCN(CC)CCOC(=O)c1ccc(N)cc1` [Penicillin G Procaine] is higher in “z-score of subpopulation abundance” value: -0.51 for the first, 1.65 for the second.

Compared with `C=CCCCCCCCCC(=O)[O-].C=CCCCCCCCCC(=O)[O-].[Zn+2]` [Zinc Undecylenate], `C[N+](C)(C)CCOC(=O)CCC(=O)OCC[N+](C)(C)C` [Succinylcholine Chloride Dihydrate] is lower in “z-score of subpopulation abundance” value: 3.48 for the first, 0.02 for the second.

First: CN(C)CC(c1ccc(O)cc1)C1(O)CCCCC1 (stereo not given) [Desvenlafaxine]
Second: Cc1cc(O)c(C(=O)N[C@@H](C(=O)N[C@@H]2C(=O)N3C(C(=O)O)=C(CSc4nnnn4C)CS[C@H]23)c2ccc(O)cc2)cn1 [Cefpiramide sodium]
The “z-score of subpopulation abundance” value of the first is lower: -0.91 for the first, -0.55 for the second.

Compared with `CC(C)[N+](C)(CCOC(=O)C1c2ccccc2Oc2ccccc21)C(C)C` [Propantheline bromide], `O=C1N=C(O)NC1(c1ccccc1)c1ccccc1` [Phenytoin Sodium] is higher in “z-score of subpopulation abundance” value: -0.56 for the first, 1.18 for the second.

First: C(=C\c1ccccc1)/CN1CCN(C(c2ccccc2)c2ccccc2)CC1 [Cinnarizine]
Second: O=C1C(CC[S+]([O-])c2ccccc2)C(=O)N(c2ccccc2)N1c1ccccc1 (racemic) [(+/-)-Sulfinpyrazone]
The “z-score of subpopulation abundance” value of the first is higher: 0.66 for the first, -0.47 for the second.

Compared with `O=C(O)c1ccccc1C(=O)Nc1ccc(S(=O)(=O)Nc2nccs2)cc1` [Phthalylsulfathiazole], `CCC(=O)NS(=O)(=O)c1ccc(-c2c(-c3ccccc3)noc2C)cc1` [Parecoxib] is lower in “z-score of subpopulation abundance” value: 0.99 for the first, -0.37 for the second.

First: N#Cc1ccc2[nH]cc(CCCCN3CCN(c4ccc5oc(C(N)=O)cc5c4)CC3)c2c1 [Vilazodone]
Second: Cc1nc2n(c(=O)c1CCN1CCC(c3noc4cc(F)ccc34)CC1)CCCC2O (stereo not given) [Paliperidone]
The “z-score of subpopulation abundance” value of the first is higher: 0.53 for the first, -0.53 for the second.

First: CCOC(=O)C1=C(C)NC(C)=C(C(=O)OCC)C1c1ccccc1/C=C/C(=O)OC(C)(C)C [Lacidipine]
Second: CCCC(=O)OCOC(=O)C1=C(C)NC(C)=C(C(=O)OC)C1c1cccc(Cl)c1Cl (stereo not given) [Clevidipine Butyrate]
The “z-score of subpopulation abundance” value of the first is lower: -0.21 for the first, 0.59 for the second.

Compared with `COc1ccc(C[C@H](N)C(=O)N[C@H]2[C@@H](O)[C@H](n3cnc4c(N(C)C)ncnc43)O[C@@H]2CO)cc1` [Puromycin 2HCl], `O=c1c(-c2ccc(O)cc2)coc2c([C@@H]3O[C@H](CO)[C@@H](O)[C@H](O)[C@H]3O)c(O)ccc12` [Puerarin] is lower in “z-score of subpopulation abundance” value: -0.22 for the first, -0.33 for the second.

First: O=[N+]([O-])c1ccc(O)c2ncccc12 [Nitroxoline]
Second: Oc1c(Br)cc(Br)c2cccnc12 [Broxyquinoline]
The “z-score of subpopulation abundance” value of the first is lower: 36.6 for the first, 44.9 for the second.

Going from `CO[C@H]1C[C@@H]2CC[C@@H](C)[C@@](O)(O2)C(=O)C(=O)N2CCCC[C@H]2C(=O)O[C@H]([C@H](C)C[C@@H]2CC[C@@H](O)[C@H](OC)C2)CC(=O)[C@H](C)/C=C(\C)[C@@H](O)[C@@H](OC)C(=O)[C@H](C)C[C@H](C)/C=C/C=C/C=C/1C` [Rapamycin (Sirolimus)] to `CC(=O)O[C@H]1C[C@@H]2CC[C@@H]3[C@H](CC[C@@]4(C)[C@H]3C[C@H]([N+]3(C)CCCCC3)[C@@H]4OC(C)=O)[C@@]2(C)C[C@@H]1N1CCCCC1` [Vecuronium Bromide], the “z-score of subpopulation abundance” value falls from 20.9 to 0.24.

Compared with `Cc1c(C)c2c(c(C)c1O)CCC(C)(CCCC(C)CCCC(C)CCCC(C)C)O2` (stereo not given) [Vitamin E], `CCc1cccc2c3c([nH]c12)C(CC)(CC(=O)O)OCC3` (stereo not given) [Etodolac] is higher in “z-score of subpopulation abundance” value: -1.29 for the first, -0.89 for the second.

First: CN1[C@@H]2CC[C@H]1C[C@@H](OC(=O)c1c[nH]c3ccccc13)C2 [Tropisetron HCl]
Second: C[N+]1(C)[C@@H]2CC[C@H]1C[C@@H](OC(=O)C(O)c1ccccc1)C2 (stereo not given in full) [Homatropine Methylbromide]
The “z-score of subpopulation abundance” value of the first is higher: 1.3 for the first, -0.38 for the second.

Going from `COc1ccnc(C[S+]([O-])c2nc3cc(-n4cccc4)ccc3[nH]2)c1C` (stereo not given) [Ilaprazole sodium] to `COCCCOc1ccnc(C[S+]([O-])c2nc3ccccc3[nH]2)c1C` (stereo not given) [Rebeprazole sodium], the “z-score of subpopulation abundance” value falls from 0.94 to 0.04.

First: Cc1cc(/C=C/c2ccc3cc(N(C)C)ccc3[n+]2C)c(C)n1-c1ccccc1 [pyrvinium]
Second: CN(C/C=C/C#CC(C)(C)C)Cc1cccc2ccccc12 [Terbinafine HCl]
The “z-score of subpopulation abundance” value of the first is lower: -0.49 for the first, 1 for the second.

Going from `CC1(C)S[C@@H]2[C@H](NC(=O)C(c3ccccc3)S(=O)(=O)O)C(=O)N2[C@H]1C(=O)O` (stereo not given in full) [Sulbenicillin Sodium] to `CC1(C)S[C@@H]2[C@H](NC(=O)[C@H](NC(=O)N3CCNC3=O)c3ccccc3)C(=O)N2[C@H]1C(=O)O` [Azlocillin sodium salt], the “z-score of subpopulation abundance” value falls from 1.16 to 0.63.

First: COC(=O)C1=C(C)NC(C)=C(C(=O)OC(C)(C)CN(C)CCC(c2ccccc2)c2ccccc2)C1c1cccc([N+](=O)[O-])c1 (stereo not given) [Lercanidipine]
Second: COC(=O)C1=C(C)NC(C)=C(C(=O)OC)C1c1ccccc1[N+](=O)[O-] [Nifedipine]
The “z-score of subpopulation abundance” value of the first is higher: 1.54 for the first, 1.1 for the second.

First: Clc1ccc(CCC(Cn2ccnc2)Sc2c(Cl)cccc2Cl)cc1 (stereo not given) [Butoconazole]
Second: CCCCN1CCCC[C@H]1C(=O)Nc1c(C)cccc1C [Levobupivacaine HCl]
The “z-score of subpopulation abundance” value of the first is higher: 32.1 for the first, -0.43 for the second.

First: NC[C@@H]1O[C@H](O[C@H]2[C@@H](O)[C@H](O[C@@H]3[C@@H](O)[C@H](N)C[C@H](N)[C@H]3O[C@H]3O[C@H](CO)[C@@H](O)[C@H](O)[C@H]3N)O[C@@H]2CO)[C@H](N)[C@@H](O)[C@@H]1O [Paromomycin Sulfate]
Second: COc1ccc2cc3[n+](cc2c1OC)CCc1cc2c(cc1-3)OCO2 [Berberine chloride]
The “z-score of subpopulation abundance” value of the first is higher: 0.85 for the first, -0.12 for the second.

Going from `COc1ccc2[nH]c([S+]([O-])Cc3ncc(C)c(OC)c3C)nc2c1` (stereo not given) [Omeprazole Sodium] to `CCc1c(C)[nH]c2c1C(=O)C(CN1CCOCC1)CC2` (stereo not given) [Molindone hydrochloride], the “z-score of subpopulation abundance” value rises from -0.1 to 0.04.
